Here are results for 14 compounds from PubChem BioAssay.

Where “and” joins values, the source holds several entries; their conditions need not be identical. Equal values may be shown once. Calls of active or inactive are those of the source.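 Rule for the calls, unless noted: active = thallium flux through the channel raised or lowered by more than 3 SD from vehicle-only wells, actives on both sides; inactive = the rest.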

Test [1] has as its target NAD(+) hydrolase SARM1 (Homo sapiens) (UniProt Q6SZW1). Kind of test: blocking NAD cleavage by SARM1 SAM-TIR – cell lysate, NAD-Glo luminescence (AID 1508614;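 active = compound whose remaining NAD level is above about 45 nM, limit read from the data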;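 note: higher remaining NAD means stronger inhibition of SARM1 NADase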). The note with it: SAM-TIR HEK293T lysate NADase, at 1 µM, active compounds read high.
Test [2] concerns the target Mitogen-activated protein kinase 7 (Homo sapiens) (UniProt Q13164). Kind of test: Gal4-ERK5 driven luciferase induction – cell-based, HTS, primary screen (AID 1508626;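 active = luciferase signal above three times the same-plate solvent-only control wells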;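 note: luciferase driven by Gal4-ERK5 fusion binding five Gal4 sites before minimal TATA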). The note with it: HeLa Gal4-ERK5 transactivation, 18 h, at 5 µM, active compounds read high.
A short description of test [3]: galactose survival enhancers in mitochondrial complex I cybrids – cell-based, galactose medium, ATP luminescence, primary screen (AID 1645843;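 active = z-score of at least 1.8 in each of two replicates, scored against plate mean and spread of sample wells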;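 note: positive z means more ATP and so rescue of galactose-driven cybrid death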). The note with it: complex I mutant cybrid cells, 72 h, active compounds read high.
The test system of another test is F380Y. Kind of test: BK channel mutant inhibitors and activators – cell-based, U2OS BacMam, thallium flux, beta subunits, selectivity assay, profiling panel (AID 1259406).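 Note: initial slope of Thallos dye fluorescence rise after thallium is added; log ratio against the mean of 0.3% DMSO vehicle wells on the same plate.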 As to conditions: U2OS BacMam BK variants, at 30 µM.
The test system of the next test is F380Y/beta1. The test is described as above. As to conditions: U2OS BacMam BK variants, at 30 µM.

Sequence of NAD(+) hydrolase SARM1 (Homo sapiens) (Q6SZW1 whole entry, looked up, the tested form may be a part): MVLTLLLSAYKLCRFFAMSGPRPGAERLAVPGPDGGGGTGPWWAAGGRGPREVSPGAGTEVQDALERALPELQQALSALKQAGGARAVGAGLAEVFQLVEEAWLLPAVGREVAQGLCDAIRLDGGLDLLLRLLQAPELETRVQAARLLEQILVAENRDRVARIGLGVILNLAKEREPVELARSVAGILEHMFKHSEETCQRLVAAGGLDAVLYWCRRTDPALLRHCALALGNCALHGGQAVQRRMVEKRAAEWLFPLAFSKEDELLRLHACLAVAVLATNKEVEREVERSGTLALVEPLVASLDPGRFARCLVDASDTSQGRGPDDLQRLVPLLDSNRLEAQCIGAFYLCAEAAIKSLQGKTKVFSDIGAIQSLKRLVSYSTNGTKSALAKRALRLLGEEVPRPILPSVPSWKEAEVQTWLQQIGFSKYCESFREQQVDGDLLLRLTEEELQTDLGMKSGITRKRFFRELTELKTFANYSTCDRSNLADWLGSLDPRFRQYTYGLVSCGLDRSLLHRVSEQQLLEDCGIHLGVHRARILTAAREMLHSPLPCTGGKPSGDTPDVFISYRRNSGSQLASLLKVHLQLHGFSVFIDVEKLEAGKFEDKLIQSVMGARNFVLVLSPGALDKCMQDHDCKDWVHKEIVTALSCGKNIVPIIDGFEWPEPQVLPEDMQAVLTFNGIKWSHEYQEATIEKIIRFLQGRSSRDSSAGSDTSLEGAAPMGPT
Sequence of Mitogen-activated protein kinase 7 (Homo sapiens) (Q13164 whole entry, looked up, the tested form may be a part): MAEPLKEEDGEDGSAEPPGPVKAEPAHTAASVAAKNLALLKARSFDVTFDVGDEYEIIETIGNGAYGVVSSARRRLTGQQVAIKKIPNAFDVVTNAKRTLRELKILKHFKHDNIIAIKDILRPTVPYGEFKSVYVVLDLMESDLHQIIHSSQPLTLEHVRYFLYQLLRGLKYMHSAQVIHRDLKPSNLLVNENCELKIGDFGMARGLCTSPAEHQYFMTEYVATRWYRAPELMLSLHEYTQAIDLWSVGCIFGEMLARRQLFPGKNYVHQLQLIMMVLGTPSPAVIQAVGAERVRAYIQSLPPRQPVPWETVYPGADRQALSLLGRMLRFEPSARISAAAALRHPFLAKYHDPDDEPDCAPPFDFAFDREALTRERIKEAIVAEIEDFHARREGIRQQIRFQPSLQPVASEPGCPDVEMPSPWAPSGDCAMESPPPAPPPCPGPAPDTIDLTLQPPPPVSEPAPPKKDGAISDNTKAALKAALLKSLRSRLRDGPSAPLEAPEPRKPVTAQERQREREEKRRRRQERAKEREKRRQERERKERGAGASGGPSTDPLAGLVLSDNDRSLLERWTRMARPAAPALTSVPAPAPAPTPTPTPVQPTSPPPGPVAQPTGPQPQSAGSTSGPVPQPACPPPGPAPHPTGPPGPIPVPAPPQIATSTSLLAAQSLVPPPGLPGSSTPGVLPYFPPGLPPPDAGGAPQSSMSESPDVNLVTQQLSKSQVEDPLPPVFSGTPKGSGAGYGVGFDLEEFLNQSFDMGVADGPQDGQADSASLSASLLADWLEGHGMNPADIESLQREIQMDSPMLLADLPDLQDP

As to `CCCc1nc(C)c2c(=O)[nH]c(-c3cc(S(=O)(=O)N4CCN(CC)CC4)ccc3OCC)nn12`, the remaining NAD in test [1] was 18 nM (inactive). Also, the luciferase signal in test [2] is 60 AU (inactive). The z-score in test [3] was 0.68 (inactive) and 0.485 (inactive). Moreover, the values for the log fold change Tl+ flux with F380Y and in the test on F380Y/beta1 were -0.00852 (inactive) and 0.00246 (inactive), respectively.
Turning to `O=C1c2cccc3c2[C@H](CCC3)CN1[C@@H]1CN2CCC1CC2`, the log fold change Tl+ flux is 0.0472 (inactive) in the test with F380Y and 0.0342 (inactive) with F380Y/beta1.
For the compound `CCCN1CCCC[C@H]1C(=O)Nc1c(C)cccc1C`, the values for the log fold change Tl+ flux in the test with F380Y and with F380Y/beta1 were 0.0271 (inactive) and 0.0176 (inactive), respectively.
For the compound `c1cnc(N2CCN(Cc3ccc4c(c3)OCO4)CC2)nc1`, the log fold change Tl+ flux in the test with F380Y was -0.0152 (inactive).
In the case of `O=C(CCNNC(=O)c1ccncc1)NCc1ccccc1`, the remaining NAD in test [1] is 10 nM (inactive). In test [2], the luciferase signal was 76 AU (inactive). For the same compound, the z-score in test [3] is 0.035 (inactive) and 0.205 (inactive) and 0.305 (inactive). The log fold change Tl+ flux was 0.000985 (inactive) in the test with F380Y and 0.00246 (inactive) in the test with F380Y/beta1.
Regarding `C#C[C@]1(O)CC[C@H]2[C@@H]3[C@H](C)CC4=C(CCC(=O)C4)[C@H]3CC[C@@]21C`, in test [1], the remaining NAD is 10 nM (inactive). In test [3], the z-score was -0.015 (inactive). Further, the figures for the log fold change Tl+ flux with F380Y and in the test on F380Y/beta1 were 0.0382 (inactive) and 0.123 (active), respectively.
The matching figures for `CC[N+](C)(CC)CCOC(=O)C(O)(c1ccccc1)C1CCCCC1` (stereo not drawn): 10 nM (inactive), 0.47 (inactive), -0.192 (active) and -0.0336 (inactive).
Regarding `CC(=O)Oc1ccccc1C(=O)Nc1ncc([N+](=O)[O-])s1`, the remaining NAD in test [1] was 10 nM (inactive). The z-score in test [3] was -1.79 (inactive). The figures for the log fold change Tl+ flux in the test on F380Y and in the test with F380Y/beta1 were -0.199 (active) and 0.0346 (inactive), respectively.
The matching figures for `CC(=O)Nc1ccc(CC(=O)O)cc1`: 10 nM (inactive), 0.87 (inactive), -0.0209 (inactive) and -0.00468 (inactive).
For `O=C(O)CCNC(=O)c1ccc(N=Nc2ccc(O)c(C(=O)O)c2)cc1`, in that order: 10 nM (inactive), 1.23 (inactive), -0.00418 (inactive) and -0.0255 (inactive).
As for `NS(=O)(=O)c1cc(C(=O)O)c(NCc2ccco2)cc1Cl`, the remaining NAD in test [1] was 10 nM (inactive). The luciferase signal in test [2] was 72 AU (inactive). Further, the z-score in test [3] was 0.405 (inactive) and 0.415 (inactive). The log fold change Tl+ flux in the test with F380Y was -0.0179 (inactive); in the test with F380Y/beta1, -0.0049 (inactive).
As to `COC(=O)C1=C(C)NC(C)=C(C(=O)OCC(C)C)C1c1ccccc1[N+](=O)[O-]` (stereo not drawn), in test [1], the remaining NAD is 10 nM (inactive). In addition, the luciferase signal in test [2] was 72 AU (inactive). Also, the z-score in test [3] was -1.86 (inactive) and -2 (inactive). Moreover, the log fold change Tl+ flux was 0.333 (active) with F380Y and 0.689 (active) in the test with F380Y/beta1.
With `COc1ccc(C(=O)NCc2ccc(OCCN(C)C)cc2)cc1OC`, the remaining NAD in test [1] was 14 nM (inactive). For the same compound, the z-score in test [3] was 0.35 (inactive) and 0.59 (inactive). For the same compound, the log fold change Tl+ flux in the test on F380Y is -0.0346 (inactive); in the test on F380Y/beta1, -0.00341 (inactive).
In the case of `CCC(=O)O[C@]1(C(=O)SCF)[C@H](C)C[C@H]2[C@@H]3C[C@H](F)C4=CC(=O)C=C[C@]4(C)[C@@]3(F)[C@@H](O)C[C@@]21C`, the remaining NAD in test [1] was 10 nM (inactive). For the same compound, in test [3], the z-score was 0.435 (inactive). In addition, the log fold change Tl+ flux was 0.0283 (inactive) with F380Y and -0.0132 (inactive) with F380Y/beta1.
